From PubChem
HIF activator = HIF pathway transcriptional activation; U2OS HRE-luciferase reporter, luminescence; normalized: DMSO 0%, desferrioxamine 100%; activation, % at 7.5 µM (by protocol); 300,000 tested, 0.32% active; AID 1910;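 active = mean activation of at least 10% of the iron chelator positive control signal, with at least half of replicates also reaching 10%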
ALR inh = blocks human ALR sulfhydryl oxidase activity | P55789 | purified ALR, DTT oxidation, H2O2 HRP-luminol luminescence | inhibition, % (concentration not given with the values) | 290,000 tested, 3.8% active | AID 485317;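 active = mean replicate inhibition above about 79%, with every replicate also reaching it, limit read from the data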
Target sequence (P55789 whole entry, looked up): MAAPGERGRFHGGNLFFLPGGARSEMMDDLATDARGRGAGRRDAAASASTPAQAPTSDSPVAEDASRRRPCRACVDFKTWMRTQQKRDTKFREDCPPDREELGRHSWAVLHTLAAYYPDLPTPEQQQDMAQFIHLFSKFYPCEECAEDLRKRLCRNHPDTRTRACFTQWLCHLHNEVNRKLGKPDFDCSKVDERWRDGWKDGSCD
SUMO Mot1 rescue = SUMOylation pathway inhibition by Mot1-301 growth rescue; S. cerevisiae Mot1-301 growth rescue, ATP luminescence, 38.5C; percent above DMSO median, 100 means doubled; growth rescue, % at 18.8 µM; 320,000 tested, 1% active; AID 2716;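 active = every valid replicate shows activation above 250% relative to neutral control wells; inactive = the rest, any valid replicate at or below 250%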;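 also: OY570 slx delta 5 strain wells were the positive control but not used for scaling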
PfM18AAP inh = blocks P. falciparum M18 aspartyl aminopeptidase; recombinant PfM18AAP, H-Glu-NHMec fluorogenic cleavage; inhibition, % at 7.35 µM; 290,000 tested, 1.2% active;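 active = inhibition above the campaign mean inhibition over all tested compounds plus 3 SD, cut at about 28% in these data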;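 also: 0% = plate median of test compound wells and 100% = 2 mM ZnCl2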
* = called active by the depositor; u = inconclusive; x = not tested or not shown. Most compounds without a hit are left out; they make up all but 5.3% or so of the library.

SMILES	HIF activator	ALR inh	SUMO Mot1 rescue	PfM18AAP inh
CCCCn1c(CCC(=O)O)nc2cc(S(=O)(=O)N(C)C)ccc21	-1	-5	-2	-2
O=C(CCN1CCCCCC1)c1ccccc1	x	91*	90	16
COCCn1c(SCC(=O)N2CCCCC2)nc2c(c1=O)SCC2	0	-3	-13	-1
C=CCOc1c(Cl)cc(CNc2ccc3[nH]c(=O)[nH]c3c2)cc1OC	0	98*	-16	-32
Cc1ccccc1-n1c(-c2csc(C)c2C)n[nH]c1=S	3	5	-10	27
C=CCn1c(C(CCCC)CC(O)COCCC)n[nH]c1=S (configuration not stated)	0	92*	5	15
COC(=O)c1c(-c2ccccc2)csc1NC(=O)c1ccco1	3	-2	29	9
O=C(O)CCCCCN1C(=O)/C(=C\c2cn(-c3ccccc3)nc2-c2cccs2)SC1=S	-1	-2	4	0
COc1ccccc1N1CCN(Cc2ccc(O)c3ncccc23)CC1	27*	4	1	10
Cc1ccn2c(NC3CCCCC3)c(C(C)C)nc2c1	-1	99*	-8	-1
O=C(O)c1cc(-c2ccc(/C=c3\sc4nc5ccc(Br)cc5n4c3=O)o2)ccc1Cl	-1	93*	-25	20
CC(=O)Nc1cccc(N2C(=O)CC(N3CCC(C(=O)N4CCCCC4)CC3)C2=O)c1 (configuration not stated)	0	-28	11	-9
CCN(CC)c1ccc2c(C)cc(=O)oc2c1	x	99*	-21	x
CCOc1ccc(C(=O)CSCCC(=O)O)cc1	-2	98*	35	3
O=c1c2ccccc2nc2n1CCCCC2	-1	4	309	0
Cc1ccc(CNS(=O)(=O)c2c(C(=O)N3CCCCC3)c(C)n(C)c2C)o1	0	18	6	-5
COc1cccc(C2Nc3ccccc3C(=O)N2c2ccc(F)cc2)c1O (configuration not stated)	4	75	-1	3
COc1ccc(-c2nc(SC(C)C(=O)Nc3ccc(NC(C)=O)cc3)n[nH]2)cc1 (configuration not stated)	0	98*	-6	x
CCN1CCN(C(=O)CCNC(=O)Cn2cnc3ccccc3c2=O)CC1	0	x	-14	-4
O=C(CC1SC(=O)N(c2ccccc2)C1=O)Nc1ccccc1 (configuration not stated)	3	98*	-26	3
Cc1nn(-c2cc(N3CCCCCC3)ccc2[N+](=O)[O-])c(=O)c2ccccc12	0	-7	29	4
Cc1cccc(NCc2ccc([N+](=O)[O-])s2)c1	0	98*	26	3
C/C(=N\Nc1ccc([N+](=O)[O-])cc1)c1cccc(N)c1	x	99*	97	9
CCC(c1n[nH]c(=S)n1-c1ccccc1)N(C)C (configuration not stated)	1	x	-13	31*
Cc1cc(C)n2nc(C(=O)N3CCN(c4ccc([N+](=O)[O-])cc4)CC3)nc2n1	-1	97*	-22	6
SMILES	HIF activator	ALR inh	SUMO Mot1 rescue	PfM18AAP inh
C/C(=N\NC(=O)c1ccc(N/N=C(\C)c2ccncc2)cc1)c1ccncc1	0	98*	-10	-12
COc1ccc(C)cc1NCc1ccc([N+](=O)[O-])cc1	-1	99*	-23	-6
Cn1ccnc1/C(=N\NC(=O)c1ccc(O)cc1)c1cccc([N+](=O)[O-])c1	0	10	-2	8
C[C@@]12C(=O)Nc3ccc(Cl)cc3C(=O)N1[C@H]1c3ccccc3OC[C@@H]1[C@@H]2c1ccccc1	x	6	543*	x
CCN(CC)c1ccc(NC(=O)c2c(OC)cccc2OC)c(C)c1	0	99*	-2	14
CCOc1cc(/C=C/c2ccc3cccc([N+](=O)[O-])c3n2)ccc1O	-1	94*	7	10
C=CCn1c(-c2ccc(OC)cc2)csc1=Nc1c(C)n(C)n(-c2ccccc2)c1=O	0	67	7	-7
Cc1cc(C(=O)NNc2ccc(Cl)cc2)no1	0	u	62	18
CC1CCN(C(=O)c2ncn(Cc3ccccc3)c2C(=O)N2CCC(C)CC2)CC1	x	-2	9	x
CN1CCN(c2nc(-c3ccc(Cl)s3)cs2)CC1	1	34	-2	22
COC(=O)c1ccc(N=NNc2cccc(Br)c2)cc1	x	-14	56	3
C/C(N)=C(/C#N)C(=O)COC(=O)Cc1coc2ccc3ccccc3c12	-1	-147	-8	6
Cc1[nH]nc2c1C(c1cccs1)C1=C(CCCC1=O)N2 (configuration not stated)	-1	-38	-10	1
Cc1ccnc(N2C(=O)c3ccccc3C2O)c1 (configuration not stated)	1	-2	-21	0
CN(C)CCCn1c2c(c(SCC(=O)Nc3nccs3)nc1=O)CCC2	0	99*	2	x
N#C/C(=C\c1cccc([N+](=O)[O-])c1)C(=O)Nc1cccnc1	-1	97*	-8	3
O=C(O)c1cnc(-c2ccccc2)nc1Sc1ccccc1Cl	0	98*	-2	-7
O=c1[nH]c2cc3c(cc2cc1CN(CC1CCCO1)S(=O)(=O)c1ccc(Cl)cc1)OCCO3 (configuration not stated)	2	1	5	-7
Cc1occc1-c1nnc(SCC(=O)c2ccc(F)cc2)o1	4	97*	2	-3
Cc1nnc(Sc2nc3ccccc3o2)c2ccccc12	-1	97*	-23	-4
CCC(OC(=O)c1nsc(Cl)c1Cl)C(=O)NC(C)(C)C (configuration not stated)	1	x	-1	2
Nn1c(SCC(=O)NCC2CCCO2)nnc1-c1ccc(OC(F)F)cc1 (configuration not stated)	-13	-7	140	x
Cc1cccc(CSc2nc3[nH]ncc3c(=O)[nH]2)c1	0	2	156	14
NC(=O)c1ccsc1NC(=O)Cc1ccc([N+](=O)[O-])cc1	x	x	4	3
Cc1oc(-c2ccccc2F)nc1CSCC(=O)NC1CCC(C)CC1 (configuration not stated)	-1	-35	-4	1
SMILES	HIF activator	ALR inh	SUMO Mot1 rescue	PfM18AAP inh
CN(C)CCCN(C(=O)c1cccc(N2C(=O)CCC2=O)c1)c1nc2cc3c(cc2s1)OCO3	-3	4	100	4
CCOC(=O)C(=O)Nc1ccccc1C(N)=O	0	-9	7	6
COc1ccc(-c2ccccc2)cc1NCc1ccccc1C	0	x	-7	-3
Cc1cc(C)c2cc(C(=O)Nc3ccc(C)c(F)c3)[nH]c2c1	0	-8	340*	1
Cc1ccc(S(=O)(=O)NN2C(=O)/C(=C/c3cccnc3)SC2=S)cc1	-1	96*	75	6
CC(=Nc1ccccc1O)c1sc2ccccc2c1O	2	92*	-11	23
CC1CC(C)CN(C(=O)c2ccc3c(c2)N(Cc2ccccc2)CCS3)C1 (configuration not stated)	0	x	-5	-3
O=C(Cn1ncc2c3ccccc3n(Cc3ccccc3F)c2c1=O)NCCN1CCOCC1	32*	-3	-12	5
CC1Cc2nc(SCC(=O)N3CCc4ccccc43)n(C)c(=O)c2S1 (configuration not stated)	-1	98*	1	-2
